In all, about 330,000 compounds went through this assay and about 1,900 (0.58%) were called active. Roughly 4% stayed inconclusive and do not appear here. Not all results are given here. Results with a measured potency or affinity are listed apart. Values without a mark were called inactive. Cut-off read from the data, not from the text of the source: inconclusive = inhibition above about 70% without an active follow-up result; inactive = below that.
Experiment: M. tuberculosis growth inhibition, HTS (AID 449762);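 note: bacterial growth assessed after seven days of incubation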
Conditions: M. tuberculosis H37Rv growth inhibition, 7H9 media; at 25 µM; hits give high values

Structure (SMILES)	inhibition
Cc1cc(C)cc(NC(=O)CCn2c(=S)[nH]c3ccccc3c2=O)c1	3.81%
Clc1ccc(Cl)c(OCCCCNCc2ccccc2)c1	6.87%
Cc1cccc(OCCCCNCc2ccccc2)c1	0.71%
COc1ccc(Br)cc1/C=C/c1ccc2cccc(O)c2n1	69.8%
COc1cc(Br)c(/C=C/c2ccc3cccc(O)c3n2)cc1OC	15.4%
On1c(-c2ccc(Cl)cc2)nc2ccccc21	67.2%
COc1cc(CNn2nnnc2N)cc(Br)c1OCc1c(Cl)cccc1Cl	0.85%
Cc1ccc(N2CCN(S(=O)(=O)N3CCCCC3)CC2)cc1C	-2.98%
CCOC(=O)C1=C(C)NC(SCC(=O)Nc2cc(C)on2)=C(C#N)C1c1cccs1 (stereo not given)	-1.09%
CCOC(=O)C1=C(C)NC(SCC(N)=O)=C(C#N)C1c1cccs1 (stereo not given)	-3.02%
O=C(COC(=O)c1cc(=O)[nH]c2ccccc12)NC(=O)c1ccccc1	-1.53%
COc1ccc(Nc2nc(CC(C)=O)ns2)cc1OC	-2.22%
O=C1CN(C(=O)CN2C(=O)NC(c3ccccc3)(c3ccccc3)C2=O)c2ccccc2N1	-4.74%
CC(=O)N1CCN(C(=O)c2ccc(-c3cccc(C(F)(F)F)c3)o2)CC1	-1.68%
O=C(c1ccc(-c2cccc(C(F)(F)F)c2)o1)N1CCCCCCC1	4.53%
CCCCS(=O)(=O)N1CCC(C(=O)Oc2ccccc2OC)CC1	28.5%
Cc1ccc(C(C(=O)Nc2ccc3c(c2)OCO3)N(C)C(=O)Cc2c[nH]c3ccccc23)cc1 (stereo not given)	-1.34%
C/C(=C\C(=S)Nc1ccccc1)Nc1cccc2ccccc12	64.1%
C/C(=C\C(=S)Nc1ccccc1)Nc1ccccc1	3.81%
O=C(CC1CCCCC1)NCCCN1CCOCC1	-0.7%

Structure (SMILES)	inhibition
O=C(CSc1nc2[nH]c(=O)cc(O)c2s1)Nc1ccc(Br)cc1	-3.77%
CC(=O)N1CCc2cc(Br)cc(S(=O)(=O)NCC3CCCO3)c21 (stereo not given)	0.13%
COc1cc2cc(C(=O)N(C)Cc3ccccc3)[nH]c2cc1OC	6.88%
COCCCn1c(SCc2ccc(OC)cc2)nc2cc(OC)c(OC)cc2c1=N	-4.77%
COCCCn1c(SCc2ccccc2)nc2cc(OC)c(OC)cc2c1=N	-2.27%
O=C(CN1C(=O)NC2(CCCC2)C1=O)OCc1cccc(Br)c1	-6.4%
O=C(NC1CCSc2ccccc21)c1ccccc1Cl (stereo not given)	43.4%
O=C(NC1CCSc2ccccc21)c1ccccc1F (stereo not given)	12.7%
COc1ccc(OCc2n[nH]c(=S)n2-c2ccc(C)cc2)cc1	3.01%
Cc1cc(=O)[nH]c(N/N=C/c2c(C)nn(-c3ccc(F)cc3)c2Cl)n1	0.52%
Cc1ccc(-c2nc(N=Nc3ccc(O)cc3)n[nH]2)cc1	4.83%
Oc1ccc(N=Nc2n[nH]c(-c3ccc(Br)cc3)n2)cc1	4.79%
CCC(CO)Oc1cc(NC(=O)c2ccc(N)cc2)c2ncn(C(C)C)c2c1 (stereo not given)	4.76%
COc1ccc(-c2[nH]ncc2-c2ccc(Cl)cc2)c(O)c1	41.7%
CCOc1ccc(-c2[nH]ncc2-c2ccccc2)c(O)c1	9.38%
O=[N+]([O-])c1ccc(COc2ccc(-c3[nH]ncc3-c3ccccc3)c(O)c2)cc1	-2.72%
COc1ccc(-c2cn[nH]c2-c2ccc(OCc3ccc([N+](=O)[O-])cc3)cc2O)cc1	8.94%
Cc1cc(N2C(=O)C3CC=CCC3C2=O)cc(C)c1Br (stereo not given)	4.22%
CC(=NNC(=O)c1ccc(NS(=O)(=O)c2ccc(Br)cc2)cc1)c1cccnc1	9.29%
CC(C)Cc1nc2sc3c(=O)[nH]cnc3c2c2c1CCCC2	1.08%

Structure (SMILES)	inhibition
CCN(CC)C(=O)CNC(=S)N(CCCN1CCOCC1)Cc1cccs1	1.2%
CCc1cc(-c2[nH]ncc2-c2ccc([N+](=O)[O-])cc2)c(O)cc1OC	1.64%
CCCn1c(NC(=S)Nc2ccccc2)nc2ccccc21	2.43%
CCCCn1c(NC(=S)Nc2ccccc2)nc2ccccc21	2.6%
CSc1nc2ccsc2c(=O)n1-c1ccccn1	-2.21%
CCn1c(C)nc2cc(C(=O)OCCC(F)(F)F)ccc21	-1.06%
CCn1c(C)nc2cc(C(=O)OC)ccc21	-7.44%
COc1ccccc1C(=O)NC(CCSC)C(=O)OCC(=O)N1CCCC1=O (stereo not given)	-5.17%
COc1ccc(-c2c(C#Cc3ccsc3)c3cc(-c4ccc5cc[nH]c5c4)ccc3n2C)cc1	-6.96%
CN(C)CCN(Cc1ccccc1)C(=O)[C@H](Cc1ccccc1)N1C(=O)c2ccccc2C1=O	-1.93%
CSc1nsc(SCC(=O)Nc2ccccc2C(N)=O)n1	2.11%
COc1ccc(NC(=O)CSc2nc(SC)ns2)c(OC)c1	4.38%
O=C1/C(=C/c2ccc([N+](=O)[O-])cc2)C=C(c2ccccc2)N1c1ccccc1	10.5%
O=C(O)c1cccc(N2C(=O)/C(=C/c3ccc([N+](=O)[O-])cc3)C=C2c2ccccc2)c1	7.59%
COc1ccc(-n2c(SCC(=O)N3CCc4ccccc43)nnc2-c2c[nH]c3ccccc23)cc1	7.85%
COc1ccccc1N(CC(=O)NC(C)(C)C)C(=O)CCC(=O)Nc1nccs1	-0.5%
CC1(CCc2ccccc2)NC(=O)N(CC(=O)Nc2ccc(S(N)(=O)=O)cc2)C1=O (stereo not given)	0.35%
NC[C@H](Cc1ccccc1)NCCCCC1CCCCC1	-8.88%
CNC[C@@H](C)NC[C@@H](Cc1ccccc1)NCCc1ccccc1	1.77%
COc1cccc(NC(=O)COC(=O)c2ccccc2SCC(=O)N2CCCC2)c1	5.04%

From PubChem BioAssay AID449762 (Southern Research Specialized Biocontainment Screening …, 2010)
